Measured values: PubChem BioAssay AID652015 (National Center for Advancing Translational Sciences (NCATS), 2013)
Results filed as inconclusive are left out. A number with no mark means an inactive call. Active and inactive are the calls of the source. The call rests on the fitted dose curve; in most records, active means well fitted inhibition curve with a large enough effect; inconclusive means small, poorly fitted or top-dose-only effect; inactive means no such curve, though single readings can be large or run the other way.

Target: Coelenterazine h 2-monooxygenase (Renilla reniformis) (UniProt P27652)
Sequence (P27652 whole entry, looked up): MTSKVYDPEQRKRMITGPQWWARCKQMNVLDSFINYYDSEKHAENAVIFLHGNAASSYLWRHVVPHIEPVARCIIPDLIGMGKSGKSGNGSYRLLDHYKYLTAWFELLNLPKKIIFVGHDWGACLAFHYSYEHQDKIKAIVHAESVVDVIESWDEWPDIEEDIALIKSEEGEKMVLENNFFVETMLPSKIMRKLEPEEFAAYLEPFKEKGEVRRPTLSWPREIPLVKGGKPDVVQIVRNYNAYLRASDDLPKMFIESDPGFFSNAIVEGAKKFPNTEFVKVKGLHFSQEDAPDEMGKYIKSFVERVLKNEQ
Test: qHTS Assay for Inhibitors of Sea Pansy Luciferase from the GSK Published Protein Kinase Inhibitor Set
Settings: purified Renilla luciferase, luminescence; series mostly up to 57.5 µM; activity change, negative = inhibition: at the top concentration
How it was run: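 Purified R. reniformis luciferase (1 nM final) with 5 uM coelenterazine h in 50 mM Tris acetate pH 7.5, 100 uM NaCl, 0.01% Tween-20, 0.05% BSA. A titration, about 60 uM to 300 pM; luminescence read after about 2 min.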
Potency means the concentration at half of the fitted maximal effect.

SMILES | activity change, negative = inhibition [%] | Potency
NCc1ccc(-c2nc(-c3ccc(Cl)c(O)c3)c(-c3ccncc3)[nH]2)cc1 | 13 | 
COc1cccc(Nc2nccc(-c3cnn4ncccc34)n2)c1 | 51.7 | 
COc1cc2ncnc(Nc3ccc(C)c(O)c3)c2cc1OC | 28.5 | 
Fc1ccc(-c2ncn(C3CCNCC3)c2-c2ccnc(Oc3ccc(F)c(F)c3)n2)cc1 | 14.2 | 
Fc1cccc(COc2ccc(Nc3ncnc4sc(-c5ccco5)cc34)cc2Cl)c1 | 45.2 | 
CS(=O)(=O)CCNCc1ccoc1-c1ccc2ncnc(Nc3ccc(OCc4ccccc4)cc3)c2c1 | 39.4 | 
CCn1c(-c2nonc2N)nc2ccccc21 | 19.1 | 
O=C1Nc2ccc(C(=O)c3ccco3)cc2/C1=C/c1cc(Cl)c(O)c(Cl)c1 |  | 16.3 µM (active)
Nc1nccc(-c2c(-c3ccc(F)cc3)nn3cc(C(F)(F)F)ccc23)n1 | 15 | 
COc1cc(C)c(NC(=O)CN(C)C)cc1Nc1nc(Nc2cccc(F)c2C(N)=O)c2cc[nH]c2n1 | 9.98 | 
Cc1cc(O)cc(C)c1C=Cc1cncc(C(=O)OC(C)(C)C)c1 | 37.2 | 
NS(=O)(=O)c1ccc(-c2ccc3c(NC(=O)C4CC4)n[nH]c3c2)cc1 | 20.8 | 
CN(C)CCOc1ccc(-c2cc(-c3ccc4c(c3)CCC4=NO)c(-c3ccncc3)o2)cc1 | 0.341 | 
Cc1cccc(-c2[nH]ncc2-c2ccc3ncccc3n2)n1 | 33.5 | 
CN1CCC(n2cnc(-c3ccc(F)cc3)c2-c2ccnc(NCCO)n2)CC1 | 36.2 | 
CCn1c(-c2nonc2N)nc2cncc(C(=O)N3CCNCC3)c21 | 43 | 
Fc1ccc(-c2nn3ncccc3c2-c2ccnc(Nc3ccc4c(c3)OCCO4)n2)cc1 | 39.4 | 
